# Measurements as given in the OligoGym collection.
# Target: USO1
# Test: pooled miR-30 sensor sort-seq; sequence = guide strand
# Details: shRNA
# Note: reference of the scale not given here.
row,Sequence,sensor-assay potency score (higher = more potent)
1,TATGATATAATCTCTATTGTTC,-0.231
2,TAGCATTAGATGTAGATTGGTC,0.084
3,TTATCATTGAAATAAATCGAAA,-1.61

# Target: USP2
# Test: as above
# Details: shRNA
row,Sequence,sensor-assay potency score (higher = more potent)
1,TTGGTGAAGAGCCTCATGCAGT,-0.823
2,ATTGAGTTCATGAAGCACGTGT,0.753
3,TTTTGCAAACTCTTCCACGAGG,-0.596
4,TATTTTCTCCACATCTGTCGGC,0.643
5,TAGAACAGTAACCACAATCTGT,-0.00783
6,TTAGGTCTCAGTGTCACTCGGT,0.557
7,TAGATATTTTCTCCACATCTGT,-1.14
8,TAGTTTTGCAAACTCTTCCACG,-0.662
9,TAGGTCTCAGTGTCACTCGGTT,-0.44
10,TGAAAGTGTGCCATTCTCCTGT,0.787
11,TTCTCCACATCTGTCGGCCTTT,-0.4

# Target: USP43
# Test: as above
# Details: shRNA
row,Sequence,sensor-assay potency score (higher = more potent)
1,TACTCCACCAACTCGACGGAGG,-1.32
2,TTGCTGAGGATAGACTGCTGGA,-0.504
3,TTCGGAGACAAATAGCTGCAGG,-0.652
4,TAGCACCTTGCTCTCACTGTGG,-0.424
5,TAGGTAGGGACACACACAGGAA,-1.19
6,TTGCACAAAGCTTTGACCTAGA,0.359
7,TAGAACAGGATATAAGCCCCTC,-0.232
8,TTGCTGTGTTTGGACCATCTGA,-0.995
9,TCGTACAGGAAGTCCAGCGGGT,-0.327
10,TGTAGAACTGAAAACATTCATC,-0.712
11,TTTCCTTGAGTTTCCTTGCTGT,0.819
12,TTTGCACAAAGCTTTGACCTAG,0.51
